From paper PMC4336329 (PLoS ONE, 2015)
Among all 310,000 compounds or so, about 14,000 (4.5%) showed an effect of 50% or more. The effect is printed as a negative number. Many of the other results were omitted from the sample, so strong results are more common in it than they were.

The molecules below were run against human ether-à-go-go-related gene (hERG) potassium channel (human, UniProt Q12809) (assay: primary screen, population patch clamp on CHO cells stably expressing hERG; higher = less effect of the substance).
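Further: peak tail current of the secondary pulse compared with the same well before compound.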

human ether-à-go-go-related gene (hERG) potassium channel, sequence (Q12809 whole entry, looked up): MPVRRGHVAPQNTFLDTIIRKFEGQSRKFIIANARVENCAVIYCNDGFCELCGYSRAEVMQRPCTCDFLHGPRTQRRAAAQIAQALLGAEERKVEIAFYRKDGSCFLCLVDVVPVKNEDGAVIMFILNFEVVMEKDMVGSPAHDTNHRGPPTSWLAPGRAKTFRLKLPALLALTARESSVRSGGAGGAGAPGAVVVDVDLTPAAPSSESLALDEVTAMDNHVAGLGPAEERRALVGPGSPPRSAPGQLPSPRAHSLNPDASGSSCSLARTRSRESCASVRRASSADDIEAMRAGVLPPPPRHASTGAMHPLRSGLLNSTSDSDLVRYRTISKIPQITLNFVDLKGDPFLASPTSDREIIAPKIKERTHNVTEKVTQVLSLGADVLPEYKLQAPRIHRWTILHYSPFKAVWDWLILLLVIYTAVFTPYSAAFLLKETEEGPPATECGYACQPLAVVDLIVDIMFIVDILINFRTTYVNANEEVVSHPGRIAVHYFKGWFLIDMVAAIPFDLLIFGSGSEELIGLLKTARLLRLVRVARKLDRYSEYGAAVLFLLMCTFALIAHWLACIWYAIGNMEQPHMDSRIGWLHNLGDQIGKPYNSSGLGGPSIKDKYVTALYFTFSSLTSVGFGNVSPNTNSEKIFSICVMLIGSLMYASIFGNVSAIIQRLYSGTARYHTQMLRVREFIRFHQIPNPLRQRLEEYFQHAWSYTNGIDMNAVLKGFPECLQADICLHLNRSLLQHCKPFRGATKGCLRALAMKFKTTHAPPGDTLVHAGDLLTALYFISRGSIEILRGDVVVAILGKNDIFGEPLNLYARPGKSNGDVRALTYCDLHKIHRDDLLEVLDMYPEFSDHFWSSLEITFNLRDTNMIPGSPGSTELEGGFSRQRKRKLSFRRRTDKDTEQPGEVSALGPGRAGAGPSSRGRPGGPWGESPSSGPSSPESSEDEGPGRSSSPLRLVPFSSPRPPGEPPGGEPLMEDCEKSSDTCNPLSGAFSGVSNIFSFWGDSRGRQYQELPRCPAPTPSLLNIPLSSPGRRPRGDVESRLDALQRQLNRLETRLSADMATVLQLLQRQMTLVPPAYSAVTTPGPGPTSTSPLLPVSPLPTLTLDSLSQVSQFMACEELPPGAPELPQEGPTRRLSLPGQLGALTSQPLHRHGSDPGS

SMILES | hERG current change (%, negative = inhibition) at 10uM [%]
C=CCn1c(N2CCN(c3ccc(OC)cc3)CC2)nc2c1c(=O)[nH]c(=O)n2C | -24.6
Cc1ccccc1C(=O)Nc1cccc(C(=O)N/N=C/c2cc(Cl)cc([N+](=O)[O-])c2O)c1 | 7.34
CCOC(=O)N1CCC(N2Cc3cccc(C(=O)Nc4ccc(OC)c(OC)c4)c3C2=O)CC1 | -9.58
O=C(NCCCn1ccnc1)/C(=C\c1ccc(Br)cc1)NC(=O)c1ccccc1F | -74.3
CC(C)(C)c1cc(C(=O)NCCCn2ccnc2)cc(C(C)(C)C)c1.Cl | 13.1
O=C1C2ON(c3ccccc3)C(c3cccnc3)C2C(=O)N1Cc1ccccc1 (centres unmarked) | -50.8
CC1CC(C)CN(CCC(=O)Nc2ccc(Br)cc2)C1.Cl (centres unmarked) | -53.5
O=C(NCCN1CCN(c2ccc([N+](=O)[O-])cc2)CC1)NCc1ccccc1 | -67.7
Cc1ccc(NC(=O)c2cccc(S(=O)(=O)N(C)c3ccccc3)c2)cc1S(=O)(=O)N1CCOCC1 | 9.04
O=[N+]([O-])c1ccc(NC(=S)N2CCN(S(=O)(=O)c3ccccc3)CC2)cc1 | -24.6
COc1ccccc1NC(=O)CSc1nnc(Cn2nnc(-c3ccccc3)n2)n1-c1ccccc1 | -5.02
CCN1C(=O)N(CC)C2C1N(C(C)=O)C(=O)N2C(C)=O (centres unmarked) | -6.42
O=C(Nc1ccc(C(=O)NCCCN2CCN(c3ccccc3)CC2)cc1)C1=CSCCO1 | -38.2
CCOCc1nnc(NC(=O)CSc2ccc(C)cc2)s1 | 6.61
CN(C)c1cc(C(F)(F)F)nc(-c2ccccn2)n1 | -0.728
O=C1C2ON(c3ccccc3)C(c3cccnc3)C2C(=O)N1c1ccc(Cl)c(Cl)c1 (centres unmarked) | 10.5
Cc1ccc(CN2CC3CC(C2)c2cccc(=O)n2C3)cc1 (centres unmarked) | -5.29
Brc1ccc2nc(N3CCCC3)sc2c1 | 13
CCn1cc(C(=O)O)c(=O)c2cc(F)c(N/N=C/c3ccccc3[N+](=O)[O-])cc21 | -51.2
O=C(N1CCOCC1)N1CCN(S(=O)(=O)N2CCOCC2)CC1 | 11.3
CC(C)=CCN1CCN(Cc2nc(C(C)C)cs2)CC1CCO (centres unmarked) | -12.9
CN1C(C(=O)NCCc2cccs2)CC2Cn3c(nc4ccccc43)C21 (centres unmarked) | -27.3

SMILES | hERG current change (%, negative = inhibition) at 10uM [%]
CCOc1ccc(NC2=NCC(=O)N2Cc2cccs2)cc1.Cl | -1.9
CCCCN(C)C(=O)c1cc2c(s1)-c1ccccc1S(=O)(=O)C2 | -56.5
COc1ccccc1CNC(=O)CCC(=O)N1CCOc2ccc(Cl)cc21 | -5.43
CCn1c(SCC(=O)NCCc2ccc(F)cc2)nnc1-c1cccs1 | -61.9
CC(C)N1CCN(Cc2cccc(-c3ccco3)c2)CC1CCO (centres unmarked) | -35.9
O=C(NCC1CC1)Nc1ccc(Cl)cc1 | 17.7
COC(=O)c1[nH]c(C)c(/C(O)=C2\C(=O)C(=O)N(CCN(C)C)C2c2ccccc2OC)c1C (centres unmarked) | 15.3
CCSc1sccc1C1C(C#N)=C(N)N(c2cccnc2)C2=C1C(=O)CCC2 (centres unmarked) | -31.5
Cc1cccc(-c2nn(-c3ccccc3)cc2C(=O)N2CCN(C3CCS(=O)(=O)C3)CC2)c1 (centres unmarked) | -36.6
O=C(CSc1nnc(-c2ccco2)n1Cc1ccccc1)NC(=O)NCc1ccccc1 | -13.3
Cc1ccc(CSCC(=O)N2CCOCC2)cc1 | 8.89
Cc1cc(C)n(S(=O)(=O)c2cccc([N+](=O)[O-])c2)n1 | 3.73
COc1ccc(-n2c(SCC(N)=O)nc3sc4c(c3c2=O)CCC4)cc1 | -16.9
O=C(CC(=O)N1CCN(c2ccccn2)CC1)Nc1ccc2nc3n(c(=O)c2c1)CCCCC3 | -17.9
Cc1ccc(-c2cc(C(=O)N3CCN(c4ccc(F)cc4)CC3)c3ccccc3n2)o1 | -35.7
C[n+]1cc(-c2ccccc2)n2c1CCCCC2.[I-] | 4.03
O=C(CS(=O)(=O)c1cn(CC(=O)N2CCOCC2)c2ccccc12)Nc1ccccc1 | 8.09
Cc1ccc(CN2CCN(Cc3ccc4cccc(F)c4n3)CC2CCO)cc1 (centres unmarked) | -68.6
CCOC(=O)N1CCC(NC(=O)CC2C(=O)NCCN2Cc2ccccc2F)CC1 (centres unmarked) | 11.8
COCCCn1cc(C(=O)c2ccccc2OCC(=O)Nc2cccc(F)c2)cc(C#N)c1=O | -35.9
CC1CCCC(C)N1CC(O)COc1ccc(Cl)cc1 (centres unmarked) | -65
COc1ccc(/C=C(\C#N)C(=O)Nc2cc(S(=O)(=O)N3CCCCC3)ccc2N2CCCCC2)cc1 | 6.92
